# Laboratory results: PubChem BioAssay (NCI)
# Values joined by “and” are separate entries in the source; they are usually repeats but may differ in a detail not shown here. Identical values can stand only once. Compounds without any hit were thinned out: in the full panel of roughly 79,000, 15% have a hit. A structure can be active in one record and inactive in another. Active and inactive are the calls of the source. Rule as the data show it: active = growth inhibition above about 70%; inactive = the rest.
# Columns and labels:
# [1] = NCI Yeast Anticancer Drug Screen. Data for the sgs1 mgt1 strain (AID 161);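 also: 0% = growth of cultures given vehicle only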; settings: S. cerevisiae sgs1 mgt1 strain, stronger effect = higher value
# Outline: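 Yeast cells carrying a defined DNA-repair defect were exposed to test compounds. Growth inhibition was measured relative to vehicle-treated controls.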
# [2] = NCI Yeast Anticancer Drug Screen. Data for the CLN2oe strain (AID 163);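 also: 0% = growth of vehicle-only control cultures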; settings: S. cerevisiae CLN2oe strain, stronger effect = higher value
# Outline: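 Values reflect how much compound exposure reduced yeast growth, referenced to vehicle-exposed cells. Assay organism is a strain with a defined genetic change affecting cell-cycle control.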
# [3] = NCI Yeast Anticancer Drug Screen. Data for the cln2 rad14 strain (AID 165);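 also: 0% = growth equal to vehicle treated cultures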; settings: S. cerevisiae cln2 rad14 strain, stronger effect = higher value
# Outline: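 Relative to vehicle controls, growth inhibition of compound-treated cln2 rad14 yeast was recorded.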
# [4] = NCI Yeast Anticancer Drug Screen. Data for the bub3 strain (AID 167); settings: S. cerevisiae bub3 mutant strain, stronger effect = higher value
# Outline: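 Steps: expose the mutant yeast strain to compound; grow alongside vehicle-treated cultures; measure growth; express inhibition against the vehicle cultures.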
# [5] = NCI Yeast Anticancer Drug Screen. Data for the wt2 strain (AID 169);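 also: 0% = growth of vehicle-treated yeast cultures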; settings: S. cerevisiae wt2 strain growth inhibition, stronger effect = higher value
# Outline: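 Values express reduction in yeast growth under compound treatment, referenced to vehicle-treated cells.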
# [6] = NCI Yeast Anticancer Drug Screen. Data for the mlh1 strain (AID 171);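 also: 0% = growth of vehicle-treated control cultures of the same strain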; settings: S. cerevisiae mlh1 strain growth inhibition, stronger effect = higher value
# Outline: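 Steps: expose the defined-mutant yeast strain to compound; expose a parallel culture to vehicle; measure growth; express compound effect as inhibition relative to the vehicle culture.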
# [7] = NCI Yeast Anticancer Drug Screen. Data for the sgs1 strain (AID 173);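 also: 0% = growth of vehicle-only control cultures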; settings: S. cerevisiae sgs1 mutant, stronger effect = higher value
# Outline: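 Treat defined-mutant yeast with compound; measure growth; calculate inhibition relative to vehicle-treated cells.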
# [8] = NCI Yeast Anticancer Drug Screen. Data for the mlh1 rad18 strain (AID 175); settings: S. cerevisiae mlh1 rad18 strain growth inhibition, stronger effect = higher value
# Outline: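 Test agents were incubated with a yeast strain of defined genotype (DNA damage repair defect). Inhibition of growth was derived by comparison with vehicle-exposed cultures.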
# [9] = NCI Yeast Anticancer Drug Screen. Data for the rad18 strain (AID 177); settings: S. cerevisiae rad18 mutant growth inhibition, stronger effect = higher value
# Outline: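 A genetically defined yeast mutant impaired in DNA damage repair was treated with test compounds, then its growth was measured against cultures receiving vehicle alone.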
# [10] = at 5.0 µM (retest, dose inferred, filed as 0.5)
# [11] = at 50.0 µM (retest, dose inferred, filed as 5.0)
smiles,measurement,setting,value
O=C(NNc1ccccc1)C(O)C(O)C(O)C(O)C(O)CO (configuration not stated),growth inhibition,[1]; [10],-10% (inactive) and 9% (inactive) and 13% (inactive)
same,growth inhibition,[1]; [11],35% (inactive) and 52% (inactive) and 71% (active)
same,growth inhibition,[1]; at 50.0 µM,78.5% (active) and 54.9% (inactive) and 60.7% (inactive)
same,growth inhibition,[2]; at 1.2 µM,-2% (inactive)
same,growth inhibition,[2]; at 3.7 µM,3% (inactive)
same,growth inhibition,[2]; at 11.0 µM,22% (inactive)
same,growth inhibition,[2]; at 33.0 µM,52% (inactive)
same,growth inhibition,[2]; at 100.0 µM,76% (active)
same,growth inhibition,[3]; [10],4% (inactive) and 3% (inactive)
same,growth inhibition,[3]; [11],54% (inactive) and 48% (inactive) and 81% (active)
same,growth inhibition,[3]; at 50.0 µM,54.4% (inactive) and 55.3% (inactive) and 78.8% (active)
same,growth inhibition,[4]; at 1.2 µM,-3% (inactive)
same,growth inhibition,[4]; at 3.7 µM,0% (inactive)
same,growth inhibition,[4]; [10],-1% (inactive) and 10% (inactive) and 14% (inactive)
same,growth inhibition,[4]; at 11.0 µM,33% (inactive)
same,growth inhibition,[4]; at 33.0 µM,75% (active)
same,growth inhibition,[4]; [11],38% (inactive) and 79% (active) and 90% (active)
same,growth inhibition,[4]; at 50.0 µM,96.8% (active) and 45.6% (inactive) and 87.4% (active)
same,growth inhibition,[4]; at 100.0 µM,92% (active)
same,growth inhibition,[5]; at 1.2 µM,2% (inactive)
same,growth inhibition,[5]; at 3.7 µM,12% (inactive)
same,growth inhibition,[5]; at 11.0 µM,28% (inactive)
same,growth inhibition,[5]; at 33.0 µM,39% (inactive)
same,growth inhibition,[5]; at 100.0 µM,80% (active)
same,growth inhibition,[6]; at 1.2 µM,4% (inactive)
same,growth inhibition,[6]; at 3.7 µM,2% (inactive)
same,growth inhibition,[6]; at 11.0 µM,22% (inactive)
same,growth inhibition,[6]; at 33.0 µM,44% (inactive)
same,growth inhibition,[6]; at 100.0 µM,91% (active)
same,growth inhibition,[7]; at 1.2 µM,2% (inactive)
same,growth inhibition,[7]; at 3.7 µM,10% (inactive)
same,growth inhibition,[7]; at 11.0 µM,37% (inactive)
same,growth inhibition,[7]; at 33.0 µM,67% (inactive)
same,growth inhibition,[7]; at 100.0 µM,94% (active)
same,growth inhibition,[8]; [10],23% (inactive) and 28% (inactive) and 26% (inactive)
same,growth inhibition,[8]; [11],85% (active) and 87% (active) and 93% (active)
same,growth inhibition,[8]; at 50.0 µM,86.9% (active) and 85.9% (active) and 95.2% (active)
same,growth inhibition,[9]; at 1.2 µM,5% (inactive)
same,growth inhibition,[9]; at 3.7 µM,13% (inactive)
same,growth inhibition,[9]; at 11.0 µM,39% (inactive)
same,growth inhibition,[9]; at 33.0 µM,67% (inactive)
same,growth inhibition,[9]; at 100.0 µM,92% (active)
